This is part of a sample that, as a whole, favours compounds with a hit. Of some 79,000 tested, about 15% had one in any assay. Cut-off read from the data, not from the text of the source: active = growth inhibition above about 70%; inactive = the rest.
Legend:
[1] = NCI Yeast Anticancer Drug Screen. Data for the rad50 strain (AID 155);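 note: 0% = growth of vehicle-only cultures of the same strain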; conditions: S. cerevisiae rad50 strain growth inhibition; at 50.0 µM; active compounds read high
Method in brief: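 Cells are treated with compound, grown, and their growth is then scored against vehicle-only cultures of the same repair-deficient yeast strain.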

[2] = NCI Yeast Anticancer Drug Screen. Data for the mec2-1 strain (AID 157); conditions: S. cerevisiae mec2-1 strain, at 50.0 µM, active compounds read high
Method in brief: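 Each compound was tested on mec2-1 yeast, a strain altered in DNA damage repair or cell cycle control. Growth inhibition is reported relative to vehicle.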

[3] = NCI Yeast Anticancer Drug Screen. Data for the sgs1 mgt1 strain (AID 161);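 note: 0% = growth of cultures given vehicle only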; conditions: S. cerevisiae sgs1 mgt1 strain, at 50.0 µM, active compounds read high
Method in brief: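 Read-out: growth inhibition vs vehicle controls. Cells: mutant yeast strain deficient in DNA damage repair.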

[4] = NCI Yeast Anticancer Drug Screen. Data for the cln2 rad14 strain (AID 165);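 note: 0% = growth equal to vehicle treated cultures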; conditions: S. cerevisiae cln2 rad14 strain, at 50.0 µM, active compounds read high
Method in brief: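 Test compounds were added to cln2 rad14 yeast cultures; inhibition of growth was then determined by comparison with vehicle treatment.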

[5] = NCI Yeast Anticancer Drug Screen. Data for the bub3 strain (AID 167); conditions: S. cerevisiae bub3 mutant strain, at 50.0 µM, active compounds read high
Method in brief: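 Part of a panel of yeast mutants defective in DNA damage repair or cell cycle regulation. Each strain is grown with compound, and inhibition is calculated relative to solvent-treated cultures.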

[6] = NCI Yeast Anticancer Drug Screen. Data for the mlh1 rad18 strain (AID 175); conditions: S. cerevisiae mlh1 rad18 strain growth inhibition; at 50.0 µM; active compounds read high
Method in brief: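 Inhibition values reflect reduced growth of mutant yeast versus vehicle-treated controls following compound exposure; the mutations affect DNA damage repair.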

Measured: growth inhibition

COc1cc(C=O)cc(OC)c1OC
inactive: [1] 1.45% | [2] -10.6% | [3] 5.25% | [4] -14.1% | [5] -7.1% | [6] -20.1%

NC(N)=N/N=C1\C(=O)N(c2cccc([N+](=O)[O-])c2)C(=O)C1C(=O)Nc1cccc([N+](=O)[O-])c1 (stereo unspecified)
inactive: [1] -17.9% | [2] -22.4% | [3] -17.1% | [4] -29.6% | [5] 1.4% | [6] -14.5%

COc1ccc([N+](=O)[O-])cc1
inactive: [1] 23.6% | [2] -5.8% | [3] 12.6% | [4] 20.9% | [5] 1.1% | [6] -20.9%

COc1ccc(CCN)c(OC)c1
inactive: [1] -11.2% | [2] 2.8% | [3] -3.5% | [4] -13.1% | [5] -8.25% | [6] -35.1%

CN1CCCC(C(=O)c2ccccc2)C1 (stereo unspecified)
inactive: [1] 0.45% | [2] -5.1% | [3] -0.3% | [4] -18.9% | [5] -4.95% | [6] 3.75%

N#CC1(c2ccccc2)CCNCC1
inactive: [1] -2.2% | [2] -33.5% | [3] -3.15% | [4] 1.05% | [5] -0.5% | [6] -17.8%

NS(=O)(=O)c1cccc([As](=O)(O)O)c1
inactive: [1] -11.1% | [2] 10.4% | [3] -12.9% | [4] -3.55% | [5] -13.9% | [6] -3.6%

COS(=O)(=O)c1ccc(C)cc1
inactive: [1] 24.2% | [2] -1.85% | [3] -8.2% | [4] 12.7% | [5] -7.7% | [6] -3.75%

CC(=O)Nc1nn[nH]n1
inactive: [1] 21.9% | [2] 14.4% | [3] 2.1% | [4] 6.95% | [5] 0.7% | [6] 17.5%

C[N+](C)(C)CC1CCC/C1=N/O (stereo unspecified)
inactive: [1] 44.8% | [2] 13.4% | [3] -0.5% | [4] 9.95% | [5] 26.8% | [6] 34.9%

O=C1C=CC(=O)N1c1ccccc1Cl (tested in a mixture with another compound)
inactive: [1] 20.2% | [2] 4.15% | [3] 20.5% | [4] 4.2% | [5] 21.2% | [6] 6.7%

CCN1CC2CCC1C2 (stereo unspecified)
inactive: [1] 5.2% | [2] -3.05% | [3] -14.5% | [4] 5.5% | [5] 3.7% | [6] 4.35%

CCCCOP(=O)(CSCC)OCCCC
inactive: [1] -6.2% | [2] 0.1% | [3] -16.6% | [4] 16.2% | [5] 14.9% | [6] -1.4%

[N-]=[N+]=CC(=O)C1(C(=O)C=[N+]=[N-])CC1
inactive: [1] -14.7% | [2] -11.2% | [3] -41% | [4] -18.1% | [5] -16.9% | [6] -27.1%

Cn1c(O)c(C=N)c(=O)[nH]c1=O
inactive: [1] -4% | [2] 3.35% | [3] -1.65% | [4] -15.7% | [5] -8% | [6] -8.3%

COc1ccc2c(c1OC(C)=O)C1=CC(=O)CCC13CCNC3C2 (stereo unspecified)
inactive: [1] 15.8% | [2] 6.7% | [3] -13.9% | [4] 27.2% | [5] -28.4% | [6] -24.3%

CNC(=O)C(Cl)Cl
inactive: [1] 12.8% | [2] 4.85% | [3] 11.7% | [4] 0.95% | [5] -8.1% | [6] 6.15%

COc1ccc(CC(N)c2ccc(OC)cc2)cc1 (stereo unspecified)
inactive: [1] -50% | [2] 0.8% | [3] -40% | [4] -24.8% | [5] -11.3% | [6] -2.4%

Nc1nc(N)c2[nH]c(N)nc2n1
inactive: [1] -9.65% | [2] -12.2% | [3] -8.9% | [4] -14.4% | [5] 3.45% | [6] -55.3%

CN1C2CCC1C(O)C(c1ccccc1)C2 (stereo unspecified)
inactive: [1] 6.15% | [2] 9.25% | [3] -0.05% | [4] -11.8% | [5] 0.45% | [6] -0.6%

O=C(O)c1cccc(Cl)c1
inactive: [1] 31.6% | [2] 6% | [3] 19.1% | [4] 10.9% | [5] 25.9% | [6] 8.2%
